Measurements reported in PubChem BioAssay AID1626 (SRMLSC, 2009).
Among all 220,000 compounds or so, about 2,000 (0.91%) were called active. Roughly 2% stayed inconclusive and do not appear here. Cut-off read from the data, not from the text of the source: inconclusive = inhibition above about 80% without an active follow-up result; inactive = below that; test concentration not stated here. These entries were drawn from the full list. Results with a measured potency or affinity are listed apart.

experiment: M. tuberculosis H37Rv growth inhibitors, H37Rv strain (AID 1626); conditions: active compounds read high, concentration not given here;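 note: bacteria incubated seven days before Alamar blue readout; 0% = bacteria only wells and 100% = bacteria with antibiotic wells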

Question: Which inhibition does the source give for O=C(O)c1ccc(NC(=O)C2C3CCC(C3)C2C(=O)O)cc1 (stereo unspecified) here?
Answer: 0.17% (inactive)

Question: Which inhibition does the source give for Cn1nc(-c2ccccc2)cc1NC(=O)Nc1ccc(C(C)(C)C)cc1 here?
Answer: 8.89% (inactive)

Question: Which inhibition does the source give for Cn1ncc(Br)c1NC(=O)Nc1ccc(OC(F)(F)F)cc1 here?
Answer: 5.76% (inactive)

Question: With COc1ccc(S(=O)(=O)N2CCCC(C(=O)NCc3ccncc3)C2)cc1 (stereo unspecified) as the compound, how does the inhibition read?
Answer: -3.7% (inactive)

Question: For CN(C)/C=C/C(=O)c1ccc(N2CCN(c3ncc(C(F)(F)F)cc3Cl)CC2)cc1, which inhibition is on record?
Answer: -11.4% (inactive)

Question: For CCOC1(OCC)C(c2ccc(N)cc2)C(C#N)(C#N)C1(OCC)OCC (stereo unspecified), which inhibition is on record?
Answer: -7.48% (inactive)

Question: Which inhibition does the source give for CC(C)(C)S(=O)(=O)c1cnc(-c2ccccn2)nc1N here?
Answer: -8.12% (inactive)

Question: Which inhibition does the source give for OCC#CCSc1nnc(-c2ccncc2)o1 here?
Answer: -1.67% (inactive)

Question: With COc1ccc(-c2nnc(SCC#CCO)o2)cc1OC as the compound, how does the inhibition read?
Answer: -8.82% (inactive)

Question: For O=C(CSc1nnc(-c2cccs2)o1)c1cccs1, which inhibition is on record?
Answer: 11.9% (inactive)

Question: For O=C(CSc1nnc(-c2ccncc2)o1)c1cccc([N+](=O)[O-])c1, which inhibition is on record?
Answer: -6.49% (inactive)

Question: Which inhibition does the source give for COc1ccc(-c2nnc(SCC(=O)c3cccs3)o2)cc1 here?
Answer: 12.7% (inactive)

Question: With O=C(OCC#CCSc1nnc(-c2cccc3ccccc23)o1)c1cccs1 as the compound, how does the inhibition read?
Answer: 60.9% (inactive)

Question: With O=C(NCCSc1ccccc1)c1ccccc1 as the compound, how does the inhibition read?
Answer: -18.6% (inactive)

Question: Which inhibition does the source give for O=C(c1ccco1)[C@@H]1[C@@H]2C(=O)N(c3ccccc3)C(=O)[C@@H]2C2c3ccccc3C=CN21 (stereo partly specified) here?
Answer: -13.4% (inactive)

Question: Which inhibition does the source give for COc1ccc(C)cc1S(=O)(=O)N(CC(=O)Nc1cccc([N+](=O)[O-])c1)c1ccccc1 here?
Answer: 0.46% (inactive)

Question: For Cc1cc(N2CCN(c3cccc(C)c3C)CC2)nc(-c2ccccc2)n1, which inhibition is on record?
Answer: 6.21% (inactive)

Question: With CC(C)(C)C(=O)Nc1nnc(Cc2ccccc2)s1 as the compound, how does the inhibition read?
Answer: 10.8% (inactive)

Question: With CCOC(=O)CSc1nc2ccccc2c(=O)n1CC(C)C as the compound, how does the inhibition read?
Answer: 7.35% (inactive)

Question: For CCOC(=O)C1(CCOc2ccccc2)CCN(Cc2ccc(-n3cccn3)cc2)CC1, which inhibition is on record?
Answer: 4.73% (inactive)

Question: For CCOC(=O)C1(CCOc2ccccc2)CCN(Cc2cccc(-n3cccn3)c2)CC1, which inhibition is on record?
Answer: -2.65% (inactive)

Question: With CCc1cc2c(SCC(=O)N(CC)c3c(N)n(Cc4ccccc4)c(=O)[nH]c3=O)ncnc2s1 as the compound, how does the inhibition read?
Answer: 5.81% (inactive)

Question: Which inhibition does the source give for Clc1ccc(-c2csc(N/N=C/c3ccc4c(c3)OCO4)n2)cc1 here?
Answer: 48.7% (inactive)

Question: For CCNC(=O)Nc1nc2ccccc2s1, which inhibition is on record?
Answer: 4.21% (inactive)

Question: Which inhibition does the source give for Cc1cccc(Cl)c1OCCCCn1ccnc1 here?
Answer: 3.12% (inactive)

Question: Which inhibition does the source give for Cc1cc(OCCCn2ccnc2)cc(C)c1Cl here?
Answer: 16.8% (inactive)

Question: With Cc1ccc(OCCCCn2ccnc2)c(Cl)c1 as the compound, how does the inhibition read?
Answer: 56.8% (inactive)

Question: For Cc1cc(OCCCCn2ccnc2)cc(C)c1Cl, which inhibition is on record?
Answer: 51.5% (inactive)

Question: For O=C(CCN1C(=O)c2ccccc2C1=O)Nc1ccc(S(=O)(=O)N2CCOCC2)cc1, which inhibition is on record?
Answer: -4.04% (inactive)

Question: For Cc1cc(C)cc(OCC(O)CN2C(=O)NC(C)(C)C2=O)c1 (stereo unspecified), which inhibition is on record?
Answer: -17.8% (inactive)

Question: Which inhibition does the source give for FC(F)(F)c1cccc(NC(=S)N2CCN(c3ccccc3)CC2)c1 here?
Answer: -3.11% (inactive)

Question: With CC(NC(=O)Cn1cc(C(=O)C2CC2)c2ccccc21)c1ccccc1 (stereo unspecified) as the compound, how does the inhibition read?
Answer: 6.54% (inactive)

Question: For COC(=O)c1cc(C(=O)c2cc(Cl)ccc2O)coc1=N, which inhibition is on record?
Answer: 3.92% (inactive)

Question: With CC(C)OC(=O)c1cc(C(=O)c2cc(Br)ccc2O)coc1=N as the compound, how does the inhibition read?
Answer: -3.62% (inactive)

Question: Which inhibition does the source give for Nc1nnc(SCC(=O)c2ccc([N+](=O)[O-])cc2)s1 here?
Answer: -6.55% (inactive)

Question: For COc1ccc(S(=O)(=O)N(C)c2ccc(C(N)=O)cc2)cc1, which inhibition is on record?
Answer: 3% (inactive)

Question: With O=C(NCc1ccc2c(c1)OCO2)C1CC(=O)N(C2CCCCCCC2)C1 (stereo unspecified) as the compound, how does the inhibition read?
Answer: 5.14% (inactive)

Question: Which inhibition does the source give for Cc1ccc(-c2nnc(-n3ncc(C#N)c3N)c3ccccc23)cc1C here?
Answer: -8.25% (inactive)

Question: For COc1ccc2cc(C(=O)C3CCCN(C(=O)/C=C/c4ccccn4)C3)ccc2c1 (stereo unspecified), which inhibition is on record?
Answer: 1.13% (inactive)

Question: Which inhibition does the source give for N=c1c2c(-c3ccccc3)c(-c3ccccc3)n(Cc3ccco3)c2ncn1CCO here?
Answer: 20% (inactive)

Question: Which inhibition does the source give for COc1ccc(C2c3c(ncn(Cc4ccco4)c3=N)Oc3ccc4ccccc4c32)cc1 (stereo unspecified) here?
Answer: 38.6% (inactive)

Question: For N=c1c2c(-c3ccccc3)c(-c3ccccc3)n(Cc3ccco3)c2ncn1CCCO, which inhibition is on record?
Answer: 15.2% (inactive)

Question: For COc1ccc(-c2oc3ncn(CCN4CCOCC4)c(=N)c3c2-c2ccc(OC)cc2)cc1, which inhibition is on record?
Answer: -3.67% (inactive)

Question: For CS(=O)(=O)N(CC(=O)Nc1ccccc1C(=O)N1CCCC1)c1cccc([N+](=O)[O-])c1, which inhibition is on record?
Answer: 3.06% (inactive)

Question: For Cc1csc(Nc2cccc3ccccc23)n1, which inhibition is on record?
Answer: 6.85% (inactive)

Question: For Cc1ccc(C(=O)Nc2ccccc2-c2ccccc2)cc1[N+](=O)[O-], which inhibition is on record?
Answer: 14.5% (inactive)

Question: Which inhibition does the source give for COC(=O)CSc1snnc1-c1ccc(F)cc1 here?
Answer: -0.55% (inactive)

Question: With Cc1nn(Cc2c(Cl)cccc2Cl)c(Cl)c1/C=N/NC(=O)c1cccnc1 as the compound, how does the inhibition read?
Answer: -3.52% (inactive)

Question: Which inhibition does the source give for CCc1ccc(NC(=O)C(NS(=O)(=O)c2cccc3nsnc23)c2ccccc2)cc1 (stereo unspecified) here?
Answer: -4.05% (inactive)

Question: Which inhibition does the source give for Cc1ccc(NC(=O)c2ccccc2)cc1OC(=O)c1ccccc1 here?
Answer: 6.17% (inactive)

Question: For Cc1cccc(C(=O)Nc2cccc(OC(=O)c3cccc(C)c3)c2)c1, which inhibition is on record?
Answer: 11.6% (inactive)

Question: With OCCN1CCN(CC(O)COc2ccc(Cl)cc2)CC1 (stereo unspecified) as the compound, how does the inhibition read?
Answer: 1.07% (inactive)

Question: For OCCN1CCN(CC(O)COc2ccc(-c3ccccc3)cc2)CC1 (stereo unspecified), which inhibition is on record?
Answer: 5.51% (inactive)

Question: Which inhibition does the source give for Cc1ccc(CS(=O)(=O)CCC(=O)NCCC2=CCCCC2)cc1 here?
Answer: 7.74% (inactive)

Question: With CCCCc1n[nH]c(=S)n1Cc1ccccc1 as the compound, how does the inhibition read?
Answer: -1.46% (inactive)

Question: For COc1cccc2[nH]c3c(N4CCC5(CC4)OCCO5)ncnc3c12, which inhibition is on record?
Answer: 1.2% (inactive)

Question: Which inhibition does the source give for CC(C)=CCc1cc([C@@H]2COc3c(ccc4c3C=CC(C)(C)O4)C2)c(O)cc1O here?
Answer: 8.4% (inactive)

Question: With CC1(C)C=Cc2c(ccc3c2OC[C@@H](c2ccc(O)cc2O)C3)O1 as the compound, how does the inhibition read?
Answer: 1.16% (inactive)

Question: For COc1ccc2nc(NC(=O)c3cc(S(=O)(=O)N4CCOCC4)ccc3C)sc2c1, which inhibition is on record?
Answer: 14.6% (inactive)

Question: For O=C(c1cn(-c2ccccc2)nc1-c1ccccc1)N1CCOCC1, which inhibition is on record?
Answer: -8.16% (inactive)

Question: Which inhibition does the source give for COc1ccccc1/C=N/NC(=S)NCc1ccco1 here?
Answer: -0.41% (inactive)
